We go through 108 sequences from PubChem BioAssay AID1508600 (Functional Genomics Laboratory (NCATS/FGL), 2020).

The whole screen tested about 53,000 sequences, of which about 3,700 (7%) were called active. This excerpt belongs to a sample that is enriched for actives. A number with no mark means an inactive call.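 The calls were made as follows: active = gene knockdowns whose robust z-score for IL-1 alpha signal is at least 2 or at most -2, so actives lie on both sides; inactive = the rest.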

The nature of the assay: Components of the Cytosolic LPS Sensing Pathway: Gene Identification via Genome-wide siRNA Screen.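 Also: robust z of the log signal after scaling to non-targeting control siRNA wells of the plate.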 To be noted: RAW264.7 macrophages, IL-1a HTRF, actives lie on both sides, screened at 100 nM (by protocol), cells primed 5 h with Pam3CSK4 first. In outline: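 Cells (RAW264.7, 1×10^4 per well) were transfected with siRNA at 100 nM and cultured 48h at 37 degrees C. Pam3CSK4 was added for 5 hours; LipidA transfection followed for 24 hour. IL-1a was then measured by HTRF.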
A general note: In TR-FRET formats the signal depends on donor and acceptor labels being close together.
Consider CGCGAGGUCUUCGAAAGAATT against Siva1, for which the z-score is -0.884. Under GGAUUCCUGUUAAAAGUCUTT against Azin1 stands -0.152; under GGAAUGCUACAACUCAAAATT against Ptk2, -0.861; under GGCAAGCUGAAGAUGAACATT against Ntn1, -1.14. As to GGCCUAAACACGGUUUUCATT against Ppm1n, the z-score was 3.72 (active). Under GGUCUCAAUCAGAGUUACATT against Zfp324 stands -0.936; under GGCCUAUCUUGUUUAUUUGTT against Tgtp1, -0.316; under CCUUAUGUCCCUAAGGCUATT against Mbd3, -0.109. For GGUGAGCAUGGACUAUGAUTT against Syt12, the z-score was -1.09. Under CGGCGUGUUUAUUUGCUAUTT against Rab27a stands -1.38. Take GGAUGAAGAACUGACUCCGTT against Mboat2: the z-score was -0.108. Then UCCUCCUGUCUUACGUACGTT against Prlhr, with 2.05 (active); and GGAGAGACGUAAGAGGCGATT against Zrsr2, with 0.0858; and GGUCUAUCAGAUCAUCAAATT against Pde8a, with 0.584. CCAUUCCUUAAAAGAGCAUTT against Lce1g: the z-score is 1.07. Under GGGAGUUGAGAAGACAUAATT against Lim2 stands 0.223.

For the sequence GGCUUAUCAUACCUGGUUGTT against Olfr691, the z-score is 0.404. Under GGAAAUUUUGAACCUGACATT against Setd3 stands 0.125; under GGAGGCCAUCACACUUAGATT against 4933421I07Rik, -2.27 (active); under GGAGUGCUGAUAAAAGAAGTT against Atp5mpl, -0.952. Under GGAUUCUGCUAGCAGUUCATT against Csn1s2a stands -0.477; under GGCCAAAUGAAGUCAAAAGTT against Srsf12, -0.212; under GCGAAACUUCCAGAUCUAGTT against Cnot11, 2.14 (active).

Consider GCUCCUGUAGACAGGUUAGTT against Serac1, for which the z-score was -1.39.

For the sequence GGAGAAGGAUCUGAACGAGTT against Nog, the z-score is -1.24.

With GCAUCGUGUGCAAGAUCCUTT against Atp4b, the z-score is 2.74 (active). On to GAACUGAAGAAGCAGAUUGTT against Isg15, for which the z-score was 0.601. Under CCCACAGUAAAUUCAACGGTT against Gm5069 stands 0.00754; under GCUCAGACAAGAAUUGCUATT against Specc1, -0.612; under GGUGUUAAGACUCAGCUCATT against Micall2, -1.49. Then GGAUGUUAUUCAGUUUUCATT against BC051019, with 2.37 (active); and GAGAACUCUCUAAACAAGUTT against Cks2, with 0.714. Then GGCUAAAAAGAGUAGACUATT against Irs1, with 1.14; and GGACUGGUGGACAUAUGAATT against Os9, with 2.81 (active); and GCGGAGUCUUUGGCUUAGATT against Lratd2, with 1.03. Take CGGUGUACGAGUUAGAGAATT against Crybb3: the z-score is 1.75. Then GGACUUCUAGAGAAGAAGCTT against Gpn2, with 0.0803. Then GGAACUUGGGCAUUCCAGATT against Adck2, with -0.676; and CGACCAUCUUUACUUUAUCTT against Cilk1, with 1.61; and GCUGGAGGACUCAUGUUCATT against Dimt1, with -0.0153. Then CCCGAGAACAUCUUGUACGTT against Rps6ka4, with 2.69 (active); and CCUACUCAAAUGAAGUUGUTT against Cdk17, with -0.384.

For GGCUACUGUAAGAUUUCUATT against Mgat4f, the z-score was 1.98. For the sequence GGAAUAAUCCCAGUUCUCUTT against Tmem101, the z-score is -1.04.

As to GGCAAAUGUACUAAAAUGATT against Gpr34, the z-score is 0.764. Under GGCAGCUCUGACUUUAUAATT against Klhdc3 stands -1.63; under GCCUGUUUAGAAUUAGAGATT against Plekhs1, 0.135; under GGAGCUGCUAUGUACACAUTT against Bptf, 0.364. Then GGAGCAUCUAUGAUUACAATT against Iqcg, with 3.24 (active); and GGCAGCUGAUCAGAAAUCATT against Gabrg3, with -1.13; and GGCUUCUAUUGCCAUAAUGTT against Olfr380, with 0.568. Then GGAAGAGAAUAGAUCCUAUTT against Zbtb8a, with -0.388; and GGUCUCAGCAAUCUGUUCCTT against 1700029I15Rik, with -2.15 (active).

For the sequence GGCCUUGAAUGAGCAUCAUTT against Krr1, the z-score is 0.548. Then GGCAUGCUGGAAUCAAACATT against Dppa2, with 0.699; and CCCAAAGAUAGAGCUCUGUTT against Sec61a2, with -1.94. Then GGAAGUAGAGAUCUCCUUATT against Btn1a1, with 0.96; and GGCCAGAACCACCAAAGAATT against Zc2hc1a, with -0.753; and GCUGGAGAUCAUCCUUCAGTT against Rph3al, with 0.742. In the case of GGUUUUAAGUUCUAGGGAATT against Olfr1288, the z-score was -0.599. Then CCUACUCCACGGGUAUUUUTT against 1700065D16Rik, with -0.331; and GGCUGGUUGGAAGGAAAAUTT against Ints6l, with 2.1 (active). Then GCACAAUUUUAUAACUCGGTT against Lrrc49, with 0.457. Under “CCUGAAAGCUAAUAUGAAATT against Defb44-ps” stands 0.0593; under GGCGGAAAUCUUGAGCAAATT against Slc28a2, 4.39 (active); under GGUAUCCACUGUGCCAACCTT against Ush2a, -0.343.

Regarding GGAUCAAAUAACAAUGACATT against Hfm1, the z-score is -0.567. Then GGAGACCAAAAUUUCUUGGTT against Sox9, with 0.0192; and GCAAUGGUGGUUCUAAUAUTT against Cmya5, with -0.00244; and GGAAUGUACCAGAAAUACUTT against 4921504E06Rik, with 3.01 (active). Take GCACUCUGCCUGAAAUACCTT against Nlrp1a: the z-score was -0.376. Then GGCCUGAAGCAGCUUAUCUTT against Chad, with -1.56; and GAGGUUUGGCAGAAGUGCATT against Npff, with -1.95; and CGUUGUCAUUCACAAGUGATT against Tmprss11e, with 3.02 (active). Then CCUGUUUCUGACCUAAUACTT against Syn1, with -0.088; and GCGAUGAGACAGAUGUCGATT against Tcof1, with -0.0757; and GGCCCAAACACGUGUAAAATT against Kdm5b, with 0.322. Then GGCAUGUUUCUUGACUUAATT against Coil, with 0.122; and GCACAGUACCAUAACGGCUTT against Nampt, with -2.06 (active). On to CGGGAAUAAGAUCUUUCUGTT against Zbtb22, for which the z-score was 1.43.

As to GCCCUGUACCUUUUAGCUUTT against Olfr704, the z-score was -0.306. For GGUCCAGAGAAUGUUAUUATT against Spinkl, the z-score was 0.263. Then GGAUCUCAUACAGAAUCCGTT against Haus4, with 0.216; and GGAUUCUUGGAGCUCAUUATT against Stag3, with -2.46 (active); and GGUCACAGAAUCGGUUUCATT against Cuta, with 1.02. Then “GGAAGCAGAAUUGUAAAGATT against Hrk”, with -1.09; and CGAAGGACCAGGGAAUCUGTT against Tsg-5, with -0.793. Then CGAGUAUUUUGAAAUCCUGTT against Cdcp3, with 0.406; and GGCUUUUGGCUUCAACCCUTT against Slc39a14, with -2.24 (active); and CGGAGUAGCGAUUAUGGUGTT against Art5, with -0.535. On to GGUUUCUGUCCAGAUAAAATT against Ykt6, for which the z-score was -0.535. Under GGCAUCAAGCACAAGAAAATT against Sys1 stands -1.16. Then GCAUGAAUUGUGGAAGAGATT against Csnk1a1, with 2.71 (active). Under CGCACAGAGAAUAAGGGAATT against Tcta stands 0.843; under GUGGCUGACAAGUUUAUCATT against Cyp2c66, -0.132; under CCUUCUGCGGCUCAGUCUATT against Bach2os, -0.199. On to GGUUCUGGUUUAGAUGCUATT against H2aw, for which the z-score is 2.36 (active). Then GCACGAGACACUUUUCAUUTT against Dnajb5, with -0.0852; and CGGUUCUUUUACCAAGAUCTT against Jak3, with -0.781. Then GGUUGAUCCAAAAGAUUACTT against Rp2, with 0.557; and GGUGAGAAUGUGCUUCAAUTT against Egr2, with -0.0732. Under GGCCCUCAAUACCUGUGGUTT against Olfr690 stands -3.13 (active); under GGAGACCUUCAGCUUGGAATT against Zfp260, 0.0537.

For the sequence GGGUAUGGUUCUGUUGGCATT against Pxmp4, the z-score is -1.45.

Regarding GGCAUCUUAUGGCCUAAAATT against Rnf31, the z-score was -1.08. Then GUUCCACCAGAUUUUCUAATT against Vmn1r28, with 2.6 (active); and GGUUACAGAGAGACAUCAUTT against Cdk5rap2, with 0.942; and GGAAGAAAGUGAGCCUUGUTT against Senp6, with -2.14 (active).
